From PubChem
Most compounds without a hit are left out; they make up all but 3.6% or so of the library.
mHTT-CaM PPI inh: disrupts binding of mutant huntingtin to calmodulin; P42858; AlphaScreen His-mHTT/GST-CaM binding, luminescence; inhibition, % at 15 µM; 190,000 compounds, 3.6% hits;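 further: 0% = both proteins with DMSO and 100% = one protein alone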
Pf apPOL inh: Pf-apPOL DNA polymerase inhibition. Recombinant Pf-apPOL, molecular beacon fluorescence, 1.5 h. 210,000 compounds, 0.25% hits. inhibition, % at 10 µM
An asterisk follows results filed as active; ! = not active in a repeat. No stated cut-off is given here; in the data, active means inhibition above about 50%; inactive means the rest.

How did COc1ccc(C2CC(c3ccc(Br)cc3)=NN2C(=O)CCN2CCCC2)cc1 (stereo not drawn) do in these assays?
mHTT-CaM PPI inh: 44.0; Pf apPOL inh: -8.3

Results for COc1ccc(-c2nccc(C3CCCN(C(=O)c4cccs4)C3)n2)cc1 (stereo not drawn) ?
mHTT-CaM PPI inh: 10.9; Pf apPOL inh: -4.6

What do the screens show for `N#CC1=C(N)Oc2n[nH]c(-c3ccc(F)cc3)c2C1c1cccc(F)c1` (stereo not drawn)?
mHTT-CaM PPI inh: 12.0; Pf apPOL inh: -4.2

What do the screens show for `Cc1cccc(NC(=O)C2CC(=O)N(CCc3c[nH]c4ccc(Cl)cc34)C2)c1C` (stereo not drawn)?
mHTT-CaM PPI inh: 71.0*; Pf apPOL inh: 6.8

What do the screens show for `CCOC(=O)N1CCN(C(=O)c2ccc3nc(-c4ccco4)c(-c4ccco4)nc3c2)CC1`?
mHTT-CaM PPI inh: -2.9; Pf apPOL inh: 1.1

Results for COc1ccc(-c2nnc(C)c(N3CCC(C)CC3)n2)cc1 ?
mHTT-CaM PPI inh: 8.1; Pf apPOL inh: -2.0

What do the screens show for `Cc1ccc(OCC(=O)N2CCCCC2CCN2CCCCC2)cc1C` (stereo not drawn)?
mHTT-CaM PPI inh: 54.3*; Pf apPOL inh: -7.3

How did Cc1cc(O)c(CN2CCCC2)c2c1C(=O)C(=Cc1ccncc1)O2 do in these assays?
mHTT-CaM PPI inh: 2.2; Pf apPOL inh: -10.9

Results for O=[N+]([O-])c1ccc2[nH]c3c(c2c1)CCCC3NC1CCN(CCc2ccccc2)CC1 (stereo not drawn) ?
mHTT-CaM PPI inh: 100.3*; Pf apPOL inh: -1.4

Results for Cc1ccc(N2CCN(C(=O)Cn3cc(-c4ccccc4)oc3=O)CC2)cc1 ?
mHTT-CaM PPI inh: 0.3; Pf apPOL inh: 6.6

What do the screens show for `COc1ccc(OC)c(/C=C2\C=C(c3cc(OC)ccc3OC)OC2=O)c1`?
mHTT-CaM PPI inh: 12.0; Pf apPOL inh: -7.7

What do the screens show for `COc1ccc(-c2ccc(/C=C3\Sc4ccccc4C3=O)o2)c([N+](=O)[O-])c1`?
mHTT-CaM PPI inh: 51.0*; Pf apPOL inh: -4.4

What do the screens show for `Cc1ccc(Cl)cc1NC(=O)CC(NCCCOC(C)C)C(=O)O` (stereo not drawn)?
mHTT-CaM PPI inh: -9.5; Pf apPOL inh: -6.7

Results for CC(C)(C)OC(=O)COc1ccc2c(c1)OC(=CC1=Cc3ccccc3OC1)C2=O ?
mHTT-CaM PPI inh: 8.1; Pf apPOL inh: -2.7

Results for CCc1ccc(S(=O)(=O)N=C2C=C(Nc3ccccc3OC)C(=O)c3ccccc32)cc1 ?
mHTT-CaM PPI inh: 93.0*; Pf apPOL inh: -0.5

How did O=C(CN1C(=O)/C(=C/c2ccc(Cl)cc2)Sc2ccccc21)NCc1ccccn1 do in these assays?
mHTT-CaM PPI inh: 54.0*; Pf apPOL inh: -2.1

Results for Oc1ccc(Cl)cc1/C=C/c1ccc2cccc(O)c2n1 ?
mHTT-CaM PPI inh: 100.3*; Pf apPOL inh: 7.8

What do the screens show for `O=[N+]([O-])c1cc(CN2CCCC2)c2cccnc2c1O`?
mHTT-CaM PPI inh: 100.3*; Pf apPOL inh: 0.4

What do the screens show for `Cc1cc(C(=O)N2CCC(COCc3ccccc3)CC2)no1`?
mHTT-CaM PPI inh: -14.2; Pf apPOL inh: -8.6

What do the screens show for `CCC(=O)N1c2ccc(S(=O)(=O)N(C)Cc3ccccc3)cc2CC1C` (stereo not drawn)?
mHTT-CaM PPI inh: 3.0; Pf apPOL inh: 4.6

What do the screens show for `N#C/C(=C\c1cc([N+](=O)[O-])ccc1Cl)C(=O)NCCc1c[nH]c2ccccc12`?
mHTT-CaM PPI inh: 96.0*; Pf apPOL inh: -3.8

What do the screens show for `O=C(Nc1ccc(Br)cc1)C1CCN(c2cc(N3CCCC3)ncn2)CC1`?
mHTT-CaM PPI inh: 20.7; Pf apPOL inh: -7.4

What do the screens show for `C=CCNC(=O)COc1ccc(Br)cc1`?
mHTT-CaM PPI inh: -0.4; Pf apPOL inh: -5.6

How did CCCCC(=O)N1CCC(C(=O)NCCc2csc(-c3ccccc3)n2)CC1 do in these assays?
mHTT-CaM PPI inh: 1.6; Pf apPOL inh: -0.8

Results for COc1ccccc1CNC(=O)Cc1nc2nc(C)c(Cc3cccc(Cl)c3)c(C)n2n1 ?
mHTT-CaM PPI inh: 57.0*; Pf apPOL inh: -11.7

What do the screens show for `O=C(NCc1ccncc1)C1CN(S(=O)(=O)C2CC2)CC12CCCCC2` (stereo not drawn)?
mHTT-CaM PPI inh: 6.0; Pf apPOL inh: 1.9

Results for CCn1c(CCC(=O)NCc2ccc(Cl)cc2)nc2ccccc2c1=O ?
mHTT-CaM PPI inh: -4.7; Pf apPOL inh: -1.6

What do the screens show for `O=C(NCCc1ccccc1)N1CCCC1c1nc(-c2cccc(Cl)c2)no1` (stereo not drawn)?
mHTT-CaM PPI inh: 60.6*; Pf apPOL inh: -3.2

Results for COc1ccc(/C=C2\C(=O)c3ccccc3C2=C(C#N)C#N)cc1OC ?
mHTT-CaM PPI inh: 92.0*; Pf apPOL inh: -1.3

What do the screens show for `Cc1ccc(NC2=C(NCCO)C(=O)c3ccccc3C2=O)cc1`?
mHTT-CaM PPI inh: 67.1*; Pf apPOL inh: 0.1

What do the screens show for `COc1ccc(CN2COc3cc(C)c(Cl)c(C)c3C2)cc1`?
mHTT-CaM PPI inh: 2.0; Pf apPOL inh: -1.8

Results for COc1nccnc1NC1CCN(C(=O)c2ccncc2)CC1 ?
mHTT-CaM PPI inh: -0.6; Pf apPOL inh: 3.0

Results for [N-]=[N+]=N[C@@H](CCN1CC[C@H](OCc2ccccc2)CCC1=O)c1ccccc1 ?
mHTT-CaM PPI inh: 51.4*; Pf apPOL inh: -3.0

What do the screens show for `COc1cc(/C=C2/SC(=N)NC2=O)ccc1OCc1ccccc1F`?
mHTT-CaM PPI inh: 60.0*; Pf apPOL inh: -2.2

What do the screens show for `Cc1cc(NC(=O)CSc2nnc(Cc3c(C)[nH]c(=O)[nH]c3=O)o2)no1`?
mHTT-CaM PPI inh: -20.0; Pf apPOL inh: -1.6

Results for CC1C/C(=C\c2cccn2C)C(=O)/C(=C/c2cccn2C)C1 (stereo not drawn) ?
mHTT-CaM PPI inh: 99.0*; Pf apPOL inh: -0.6

Results for Brc1ccc(-c2cc3ccccn3c2)cc1 ?
mHTT-CaM PPI inh: 38.0; Pf apPOL inh: -0.2

What do the screens show for `Cn1c(=O)c2c(NCCc3c[nH]c4ccccc34)ccnc2n(C)c1=O`?
mHTT-CaM PPI inh: 35.7; Pf apPOL inh: -6.9

Results for CCOc1ccc(C(=O)Nc2ccc(N3CCCC3)cc2)cc1[N+](=O)[O-] ?
mHTT-CaM PPI inh: 30.3; Pf apPOL inh: -11.3

Results for Brc1ccc(C2Oc3ccccc3C3CC(c4cccs4)=NN32)o1 (stereo not drawn) ?
mHTT-CaM PPI inh: 100.0*; Pf apPOL inh: -57.4

What do the screens show for `Nc1nncn1C(=O)c1ccc(Br)o1`?
mHTT-CaM PPI inh: -2.0; Pf apPOL inh: 4.2

Results for COc1ccc(/C=C/C(=O)Nc2ccc3nc(N4CCN(C)CC4)cc(C)c3c2)cc1OC ?
mHTT-CaM PPI inh: 51.0*; Pf apPOL inh: -2.4

What do the screens show for `O=C1c2ccccc2C(=O)C1C1(C2C(=O)c3ccccc3C2=O)C(=O)Nc2ccccc21`?
mHTT-CaM PPI inh: 14.0; Pf apPOL inh: -6.7

What do the screens show for `Cc1ccc(CN2C(=O)c3ccccc3C2C(=O)NC2CCC(C)CC2)cc1` (stereo not drawn)?
mHTT-CaM PPI inh: 1.0; Pf apPOL inh: -7.3

What do the screens show for `CN(C)/C=C1\C(=O)N(c2nc3ccccc3s2)N=C1c1ccccc1`?
mHTT-CaM PPI inh: -1.0; Pf apPOL inh: -9.4
